CtBP-E1A blk – blocks the CtBP interaction with E1A; AID 651724; activity change, % (concentration not given with the values); actives 0.49% (n = 340,000); AlphaScreen GST-E1A/His-CtBP binding, 1536-well; stronger effect = lower value; in the data active = activity change below about -65%; inconclusive = mostly about -30% to -63%
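AlphaScreen with 125 nM GST-E1A and 125 nM His-CtBP (5X stocks) in Tris pH 8.0, 300 mM NaCl, BSA, Tween 20, TCEP. Compounds preincubated 2 h at 37 deg C, then glutathione donor/nickel acceptor beads added for 1 h at 37 deg C in dark.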
Six1-Eya2 blk – blocks human Six1 binding to Eya2; AlphaScreen GST-Six1/His-Eya2 binding, biochemical; stronger effect = lower value; activity change, % (test concentration not listed); AID 651725; Q15475+O00167; actives 0.56% (n = 360,000); in the data active = activity change below about -65%; inconclusive = mostly about -30% to -63%
Target sequence (O00167 whole entry, looked up): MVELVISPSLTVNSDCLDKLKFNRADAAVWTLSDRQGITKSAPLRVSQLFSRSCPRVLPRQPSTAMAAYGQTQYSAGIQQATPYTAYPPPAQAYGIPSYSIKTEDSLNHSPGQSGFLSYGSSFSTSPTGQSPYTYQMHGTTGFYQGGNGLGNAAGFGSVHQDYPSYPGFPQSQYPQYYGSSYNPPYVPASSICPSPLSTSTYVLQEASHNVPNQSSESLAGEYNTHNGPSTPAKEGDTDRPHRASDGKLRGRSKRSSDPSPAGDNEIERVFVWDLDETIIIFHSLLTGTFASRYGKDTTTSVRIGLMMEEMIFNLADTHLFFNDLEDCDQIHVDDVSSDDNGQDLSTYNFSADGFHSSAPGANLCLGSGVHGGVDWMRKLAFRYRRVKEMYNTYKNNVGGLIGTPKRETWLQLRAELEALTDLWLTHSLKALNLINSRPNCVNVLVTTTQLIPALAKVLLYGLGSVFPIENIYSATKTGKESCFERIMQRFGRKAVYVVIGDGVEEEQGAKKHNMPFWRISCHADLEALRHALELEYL
Target sequence (Q15475 whole entry, looked up): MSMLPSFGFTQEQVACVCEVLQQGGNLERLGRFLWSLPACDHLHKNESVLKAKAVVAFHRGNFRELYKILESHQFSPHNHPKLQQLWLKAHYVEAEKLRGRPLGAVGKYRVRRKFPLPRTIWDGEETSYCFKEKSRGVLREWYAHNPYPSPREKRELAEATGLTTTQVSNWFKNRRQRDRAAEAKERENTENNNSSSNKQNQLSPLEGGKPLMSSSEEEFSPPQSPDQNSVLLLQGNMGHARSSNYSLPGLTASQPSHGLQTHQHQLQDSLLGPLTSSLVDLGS
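Homogeneous AlphaScreen proximity assay pairing GST-Six1 with His-tagged Eya2 (added as 5X mix: 250 nM and 500 nM) in 50 mM Tris pH 8.0, 300 mM NaCl, 1 mM TCEP. Glutathione donor and nickel acceptor beads; 1 h, 37 °C, dark.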
S2 tox – reduces viability in counter-screen for ATXN expression inhibitors | S2 cells (HEK-293 line with an ATXN2-luciferase reporter) viability, CellTiter-Fluor protease fluorescence, 24 h | Potency, µM (highest dose often 56.7 µM), usual class: cytotoxic | actives 0.49% (n = 400,000); note: nearly all actives have a fitted effect of over 40% in size
HepG2 tox – HepG2 cytotoxicity, counter-screen for TGF-b inhibitors. HepG2 CAGA-GFP viability, ATP luminescence, 18 h. Potency, µM (highest dose often 46.1 µM), hits mostly cytotoxic. actives 0.76% (n = 410,000)
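HepG2 CAGA-GFP cells (1000/well, DMEM with 1% FBS) received compound, then TGF-beta at 500 pg/mL final, and were incubated 18 hours at 37 degrees C. Viability was read by CellTiter-Glo luminescence. Media-only wells were set as complete cell-killing and DMSO as no toxicity.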
TGFb inhibitor – TGF-b pathway inhibition; HepG2 CAGA-GFP TGF-b/SMAD3 reporter, GFP fluorescence, 18 h; TGF-beta stimulated, 500 pg/mL final; Potency, µM (titrated, usually from 46.1 µM), actives largely listed as inhibitors; actives 1.2% (n = 410,000); note: nearly all actives have a fitted effect of over 65% in size
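GFP signal (ex488/em500-530) from TGF-beta-stimulated HEPG2 CAGA-GFP cells, 500 pg/mL final, 18 h at 37 degrees C in DMEM plus 1% FBS, normalized to unstimulated and DMSO-stimulated controls.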
ATXN2 expr inh – inhibitors of ATXN2 expression | HEK-293 ATXN2-luciferase reporter, luminescence, 24 h | Potency, µM (doses to about 57 µM), usual class: inhibitors | actives 0.72% (n = 360,000); note: nearly all actives have a fitted effect of over 55% in size
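qHTS (up to 57 uM final) was run with 24 h compound exposure of reporter cells at 37 °C. Each well was multiplexed: SteadyGlo luminescence measured ATXN2-luciferase expression after a fluorogenic Gly-Phe-AFC viability readout (25 uM final).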
Numbers stand for hits; i = inactive; ? = inconclusive; nt = no result shown; ! = not confirmed by another sample; [ ] = another dose, or the depositor's remark. An excerpt weighted towards active compounds, which were near 2.8% of everything screened. Unless noted, calls come from the whole dose curve; as a rule, active = well fitted curve in the direction sought with a large enough effect; inconclusive = small, poorly fitted or top-dose-only effect, or another doubt; inactive = no such curve, though single readings can be large; an effect the other way counts as inactive or inconclusive.

SMILES | CtBP-E1A blk | Six1-Eya2 blk | S2 tox | HepG2 tox | TGFb inhibitor | ATXN2 expr inh
COc1ccc(/C=N/NC(=O)c2ccncc2)cc1Cn1nc([N+](=O)[O-])c(Br)c1C | ? | -68.6 | i | i | i | i[11.3 µM]
COc1ccc(-n2c(=O)c3c(c4cc(OC)ccc4n3C)n(C)c2=O)cc1 | nt | nt | i | i | i | i
Nc1ccc(N)c([N+](=O)[O-])c1 | nt | nt | ? | nt | nt | i
CC(C)OC(=O)C(C(=O)C(F)(F)F)c1cc(NS(=O)(=O)c2ccc3c4c(cccc24)C(=O)N3)ccc1O (stereo not drawn) | nt | nt | ? | i | i | i
CCOc1ccc(CNC(=O)c2ccc(Sc3ccc(Cl)cc3)c(NC(C)=O)c2)cc1 | i | i | i | i | ? | ?
O=C1NC(c2ccccc2Cl)Nc2ccccc21 (stereo not drawn) | i | i | i | i | i | i
COc1ccc(CCNC(=O)CCn2c(=O)c3ccccc3n(CC(=O)Nc3ccccc3F)c2=O)cc1OC | nt | nt | i | i | i | i
Cc1ccc(-c2cn(-c3cccc(Cl)c3)c(S(=O)(=O)CC(=O)Nc3cccc(C)c3)n2)cc1 | nt | nt | ? | i | ? | i
O=C(NCCCN1CCN(CCCNC(=O)c2ccc(F)cc2)CC1)c1ccc(F)cc1 | i | i | i | i | i | i
C[C@H](CO)N1C[C@H](C)[C@@H](CN(C)Cc2ccc(-c3ccccc3)cc2)Oc2c(NS(=O)(=O)c3cn(C)cn3)cccc2C1=O | i | i | i | i | 3.16µM | i
O=C(Nc1ccccc1N1CCOCC1)c1ccccc1[N+](=O)[O-] | i | i | i | i | i | i
COc1ccc(OC)c(NC(=O)CS(=O)(=O)Cc2nc(-c3ccc(C)cc3)oc2C)c1 | nt | nt | nt | i | i | nt
CC1=NNC(=O)/C1=C\c1cn(-c2ccccc2)nc1-c1ccc(F)cc1 | i | i | nt | i | 4µM | 7.5µM
O=C(CSc1nc2c([nH]c3ccccc32)c(=O)n1-c1ccc(F)cc1)NC1CCCCC1 | nt | nt | nt | i | ? | nt
CCc1ccc(CN(Cc2ccco2)C(=O)COc2ccccc2Cl)cc1 | nt | nt | nt | i | ? | nt
COc1cc(CNCCc2ccc(S(N)(=O)=O)cc2)ccc1OCc1ccc(Cl)cc1 | i | i | 22µM | i | ? | 18µM
O=C(CSc1ccc2nnc(CCNS(=O)(=O)c3ccccc3)n2n1)Nc1ccccc1C(F)(F)F | nt | nt | nt | i | i | nt
C/C=C1\COC(C(=O)NCc2ccccc2)(C(F)(F)F)C=C1C=C(C)C (stereo not drawn) | i | i | i | i | 11.2µM! | i
O=C(O)C[C@H](O)C[C@H](O)C=Cc1c(C2CC2)nc2ccccc2c1-c1ccc(F)cc1 | nt | nt | nt | nt | nt | i
Cc1cccc(C)c1NC(=O)c1ccc([N+](=O)[O-])s1 | i | i | i | i | ? | nt
Cc1ccc(C2=NN=C(NC(=O)CSc3nnc4c5ccccc5n(C)c4n3)SC2)cc1 | ? | -72 | i | i | i | i
Cc1cc(C)c2c(n1)sc1c(O)cc(=O)[nH]c12 | i | -71 | i | i | i | i
Cc1[nH]c(=O)[nH]c(=O)c1/C=N/NC(=O)[C@H](C)N | i | -66.4 | i | i | i | nt
Cc1csc(NC(=O)C2CCCN(S(=O)(=O)c3ccc(Br)s3)C2)n1 (stereo not drawn) | i | i | i | i | 18µM | i
Cc1ccc(-c2cc(C(=O)N/N=C/c3ccccc3O)n[nH]2)o1 | ? | ? | ? | i | ? | 20µM
SMILES | CtBP-E1A blk | Six1-Eya2 blk | S2 tox | HepG2 tox | TGFb inhibitor | ATXN2 expr inh
Cc1cccc(-c2nn(-c3ccccc3)cc2CNCCO)c1 | nt | nt | nt | i | ? | nt
COc1ccc(C(=O)Nc2ccc(N3CCN(C)CC3)cc2)cc1 | nt | i | ? | i | i | nt
Cc1cc(NC(c2cccnc2)c2ccc3cccnc3c2O)no1 (stereo not drawn) | -93 | -88 | i | i | i | 4µM
CCOC(=O)Cn1c(COc2ccccc2OC)[n+](C)c2ccccc21 | nt | i | i | i | i | nt
Cc1ccccc1C(=O)N1CCN(c2ccc(NC(=O)c3cccc(OC(C)C)c3)cc2)CC1 | i | i | i | i | i | i
O=C(Cn1c(SCc2ccc(F)cc2)nc2cccnc21)Nc1ccccc1F | nt | nt | nt | i | ? | nt
Cc1[nH]c(=O)[nH]c(=O)c1/C=N/NC(=O)[C@@H](NC(=O)OC(C)(C)C)C(C)C | i | i | i | i | i | i
O=C(Nc1cccc(S(=O)(=O)N2CCOCC2)c1)[C@@H]1CCCN1S(=O)(=O)c1ccc(Cl)cc1 | -65 | ? | i | i | i | i
Cc1cc(OCCCCCNCCO)cc(C)c1Cl | i | i | i | 11µM | ? | ?
Cc1cc(NCCCn2ccnc2)n2nc(C)c(-c3ccc(Cl)cc3)c2n1 | i | i | 15.8µM | i | i | ?
NC(Cc1ccc(C(F)(F)F)cc1)c1csc(Nc2ccccn2)n1 (stereo not drawn) | i | i | ? | i | i | i
NC(=O)C1CCN(C2=C(Cl)C(=O)c3ccccc3C2=O)CC1 | i | i | ? | 7.1µM | ? | ?
N=c1sccn1CC(=O)Nc1cccc(S(=O)(=O)N2CCCCCC2)c1 | nt | i | 16µM | i | i | nt
CCCCNS(=O)(=O)c1ccc(NC(=O)C2c3ccccc3Oc3ccccc32)cc1 | i | i | i | 10µM | ? | i
Cc1cccc(NC(=O)c2ccc([N+](=O)[O-])s2)c1C | i | i | ? | 14µM | 11µM | i
COc1ccc(-n2nc([N+](=O)[O-])c(=NCCc3ccc(C)cc3)n2O)cc1 | i | i | i | i | i | i
COc1cc2c(cc1OC)-c1cc(Nc3ccccc3)nc(=O)n1CC2 | i | -76 | ? | i | i | i
CC(C)CC(=O)/C=C/n1c(=S)oc2ccccc21 | i | i | nt | i | i | ?
CCOC(=O)c1c(C)oc2nc(C)nc(NCCc3ccc(S(N)(=O)=O)cc3)c12 | nt | nt | ? | i | i | i
CCCCCCn1c(=O)n2n(c1=O)[C@@H]1CN(S(=O)(=O)c3ccc(C)cc3)C[C@]1(O)[C@@H](OC(=O)NC1CCCC1)C2 | i | i | nt | i | 11.2µM | ?
O=C(NCc1ccccc1Cl)c1ccc(CS(=O)(=O)c2ccc(Br)cc2)o1 | nt | nt | i | i | ? | i
COCC(=O)N/N=C/c1c(C)[nH]n(-c2ccccc2)c1=O | -90 | -77 | i | i | i | i

Screening results from PubChem BioAssay.
